# Source: the supplement of paper PMC9694430
# Where a name gives a salt, the structure may show the parent alone.
# Legend:
# Experiment in all cases: thermal shift delta Tm vs DMSO control; higher = stronger stabilization (binding)
# Settings in all cases: 12.5 µM; protein concentration 2 µM
# [1] = test system: LOC_OS04G57630-cb004
# Summary of the method: (§1)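 Compounds dissolved in DMSO were added to purified rice kinase domain constructs, which had been expressed in E. coli, for differential scanning fluorimetry. Each well held 19.5 μl of 2 μM kinase in 100 mM potassium phosphate pH 7.5, 150 mM NaCl, 10% glycerol and 5 × SYPRO Orange. Fluorescence was followed from 25°C to 95°C at a rate of 0.05°C/s. Shifts in Boltzmann-fitted melting temperature are triplicate means relative to DMSO-only protein.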
# [2] = test system: LOC_OS05G07850-cb002
# Summary of the method: as §1
# [3] = test system: LOC_OS05G16824-cb004
# Summary of the method: as §1
# [4] = test system: LOC_OS05G28520-cb001
# Summary of the method: as §1
# [5] = test system: LOC_OS05G30820-cb001
# Summary of the method: as §1
# [6] = test system: LOC_OS05G43570-cb004
# Summary of the method: as §1
# [7] = test system: LOC_OS06G16330-cb003
# LOC_OS06G16330-cb003, sequence (as listed by the source): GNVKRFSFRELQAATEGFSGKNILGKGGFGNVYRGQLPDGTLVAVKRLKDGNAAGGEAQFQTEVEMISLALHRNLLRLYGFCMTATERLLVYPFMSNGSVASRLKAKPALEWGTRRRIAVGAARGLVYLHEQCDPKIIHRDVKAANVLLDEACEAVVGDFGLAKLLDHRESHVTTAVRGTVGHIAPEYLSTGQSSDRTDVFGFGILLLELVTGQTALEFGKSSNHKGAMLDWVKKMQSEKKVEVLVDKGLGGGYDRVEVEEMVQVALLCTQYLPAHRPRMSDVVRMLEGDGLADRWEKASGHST
# Summary of the method: as §1
# [8] = test system: T1, LOC_OS06G22820-cb001
# T1 sequence (whole entry): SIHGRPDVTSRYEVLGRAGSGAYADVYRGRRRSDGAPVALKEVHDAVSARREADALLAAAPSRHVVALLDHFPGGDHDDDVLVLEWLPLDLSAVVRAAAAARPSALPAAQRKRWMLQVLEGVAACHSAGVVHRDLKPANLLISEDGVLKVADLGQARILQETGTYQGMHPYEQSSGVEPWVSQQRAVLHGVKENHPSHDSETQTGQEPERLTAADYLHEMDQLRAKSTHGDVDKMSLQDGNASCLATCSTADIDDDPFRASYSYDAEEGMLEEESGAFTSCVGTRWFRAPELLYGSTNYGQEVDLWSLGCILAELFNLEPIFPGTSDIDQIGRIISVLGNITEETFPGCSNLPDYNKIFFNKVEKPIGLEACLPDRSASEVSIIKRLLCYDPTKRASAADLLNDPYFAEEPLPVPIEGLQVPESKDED
# Summary of the method: as §1
# [9] = test system: LOC_OS07G06570-cb004
# Summary of the method: as §1
# [10] = test system: LOC_OS07G07230-cb001
# Summary of the method: as §1
SMILES,thermal shift delta Tm [1] [°C],thermal shift delta Tm [2] [°C],thermal shift delta Tm [3] [°C],thermal shift delta Tm [4] [°C],thermal shift delta Tm [5] [°C],thermal shift delta Tm [6] [°C],thermal shift delta Tm [7] [°C],thermal shift delta Tm [8] [°C],thermal shift delta Tm [9] [°C],thermal shift delta Tm [10] [°C]
C=CC(=O)Nc1cccc(C)c1Nc1ncc2cc(-c3c(Cl)c(OC)cc(OC)c3Cl)ccc2n1,0.51,0.53,-0.76,0.18,0.34,0.48,-5.85,0.33,0.84,0.04
CN(C)C/C=C/C(=O)Nc1ccc(C(=O)Nc2cccc(Nc3ncc(Cl)c(-c4c[nH]c5ccccc45)n3)c2)cc1,2.1,11.2,11.9,4.57,5.85,1.59,11.2,0.86,1.53,0.68
C[C@H](Nc1ncnc2[nH]cnc12)c1cc2ccc(F)cc2nc1-c1ccccn1,0.18,0.48,0.99,0.62,0.48,0.58,0.43,0.53,0.76,0.2
COCC(=O)NC/C=C/c1ccc2ncnc(Nc3ccc(Oc4ccc(C)nc4)c(C)c3)c2c1,0.08,3.11,-4.84,-0.02,0.4,0.04,0.23,0.59,0.41,0.08
COc1cc(N2CCN(C)CC2)ccc1Nc1ncc2c(n1)N(C)c1ccccc1C(=O)N2,0.23,3.08,-1.75,0.12,0.51,0.36,1.14,0.34,0.21,0.21
C=CC(=O)N1CCC[C@@H](n2nc(-c3ccc(Oc4ccccc4)cc3)c3c(N)ncnc32)C1,1,6.56,1.31,-0.3,0.44,0.27,1.99,0.54,0.5,0.64
O=c1c(-c2ccc(O)cc2)coc2cc(O)cc(O)c12 [Genistein],-1.09,5.31,-0.94,-0.31,0.78,0.36,0.87,0.81,-0.45,0.02
N#Cc1ccc(-c2c(-c3ncn[nH]3)sc(N3CCOCC3)c2C#N)c(F)c1,0.27,-0.29,-1.35,0.33,0.65,0.57,-0.08,0.61,1.08,0.24
CCNC(=O)C#Cc1ccc2c(C(=Nc3ccc(CN(C)C)cc3)c3ccccc3)c(O)[nH]c2c1,2.92,5.17,8.59,0.18,0.42,0.36,1.85,0.09,0.62,-0.34
COc1cc(C(=O)N2CCC(N3CCN(C)CC3)CC2)ccc1Nc1ncc2c(n1)N(C)c1ccccc1C(=O)N2C,0.47,4.15,-2.69,0.06,0.42,-1.79,0.93,0.32,0.88,0.74
OC1CCC(Nc2ncc3nc(Nc4c(F)cc(F)cc4F)n([C@H]4CCOC4)c3n2)CC1 (stereo not given in full) [Tanzisertib(CC-930)],-0.03,0.72,2.14,0.46,0.23,0.42,-0.07,0.59,1.81,0.44
COc1c(C)c(C(=O)c2ccc(N)c(C(=O)O)c2)n2ccccc12,0.19,0.78,-2.73,0.86,0.51,0.58,-0.18,0.47,1.2,0.36
C[C@@H](Oc1ccc2[nH]nc(/C=C/c3cnn(CCO)c3)c2c1)c1c(Cl)cncc1Cl,8.94,16,12.1,1.22,6.07,0.92,15.1,-0.35,0.87,0.66
Cc1cc(NC(=O)c2cccc(NC(=O)/C=C/CN(C)C)c2)ccc1Nc1nccc(-c2cccnc2)n1,7.66,2.7,1.96,1.08,0.57,0.56,2.18,1.05,1.56,-0.14
Cc1cc(C)c(/C=C2\C(=O)Nc3ccccc32)[nH]1 [Semaxanib (SU5416)],0.62,6.49,8.99,0.65,0.48,0.37,6.54,0.6,1.4,-0.2
Cc1cccc(Nc2nc(NC3CCCCC3N)ncc2C(N)=O)c1 (stereo not given),0.83,7.79,5.17,0.36,2.02,0.63,6.85,0.81,1.04,0.47
CN1CCN(c2ccc(Nc3cc(-c4cccc(-n5ccc6cc(C7CC7)cc(F)c6c5=O)c4CO)cn(C)c3=O)nc2)CC1,0.45,2.96,0.67,0.6,0.63,0.46,0.74,0.59,1.21,0.61
COc1cc2c(Oc3ccc(NC(=O)C4(C(=O)Nc5ccc(F)cc5)CC4)cc3F)ccnc2cc1OCCCN1CCOCC1,6.98,13.9,5.71,16,0.55,0.27,9.02,0.8,0.2,0.3
CC(C)n1nc(-c2ccc3oc(N)nc3c2)c2c(N)ncnc21,0.37,7.34,-0.35,0.63,0.45,0.24,2.84,0.75,1.22,0.29
NC(=O)c1ncn([C@@H]2O[C@H](CO)[C@@H](O)[C@H]2O)c1N [AICAR (Acadesine)],0.05,0.57,-1.12,-0.02,0.45,0.5,0.02,0.92,1.07,-0.25

SMILES,thermal shift delta Tm [1] [°C],thermal shift delta Tm [2] [°C],thermal shift delta Tm [3] [°C],thermal shift delta Tm [4] [°C],thermal shift delta Tm [5] [°C],thermal shift delta Tm [6] [°C],thermal shift delta Tm [7] [°C],thermal shift delta Tm [8] [°C],thermal shift delta Tm [9] [°C],thermal shift delta Tm [10] [°C]
"O=c1cc(-c2ccccc2)oc2c(O)c(O)ccc12 [7,8-Dihydroxyflavone]",-0.51,1.25,-6.61,2.12,1.22,1.47,1.88,1.1,3.28,0.94
CN1CCN(C2CCN(C(=O)Nc3cc(Oc4ccc(NC(=O)C5(C(=O)Nc6ccc(F)cc6)CC5)c(F)c4)ccn3)CC2)CC1 [Golvatinib (E7050)],0.73,5.87,-0.83,6.78,0.39,0.58,2.41,0.51,1.02,0.08
Cn1ncc(Cl)c1-c1cc(C(=O)N[C@H](CN)Cc2cccc(F)c2)sc1Cl,-0.03,0.66,-1.28,0.54,0.43,0.61,0.52,0.88,1.37,0.28
Cn1cc(-c2ccc3ncc(Cc4ccc5ncccc5c4)n3n2)cn1,1.12,5.01,-1.27,0.45,0.48,0.16,2.64,0.5,0.78,0.13
COc1cc2c(cc1OC)[C@@H]1C(=O)c3ccc4c(c3O[C@@H]1CO2)C=CC(C)(C)O4 [Deguelin],0.18,-0.44,-0.75,-0.03,-0.19,0.47,-0.59,0.97,0.49,-0.57
CCCCNc1ncc(-c2ccc(CN3CCOCC3)cn2)c(NC2CCC(O)CC2)n1 (stereo not given),4.09,9.44,8.95,0.2,0.7,0.43,9.08,0.1,0.37,0.71
C[C@@H]1COCCN1c1cc(C2([S@](C)(=N)=O)CC2)nc(-c2cc[nH]c3nccc2-3)n1,-0.11,3.99,-2.04,0.65,0.15,0.19,0.37,-0.1,0.71,-0.05
Cc1ccc(NC(=O)c2ccc(CN3CCN(C)CC3)cc2)cc1Nc1nccc(-c2cccnc2)n1 [Imatinib Mesylate (STI571)],0.35,2.65,0.21,0.58,0.32,0.49,0.2,0.68,1.07,0.85
O=C(O)c1ccc2c(c1)nc(Nc1cccc(Cl)c1)c1ccncc12 [Silmitasertib (CX-4945)],0.56,8.41,3.01,0.57,0.68,0.46,3.05,0.65,1.59,0.82
CCN(CC)CCNC(=O)c1c(C)[nH]c(/C=C2\C(=O)Nc3ccc(-c4csc(-c5ccccc5)n4)cc32)c1C [Amcasertib (BBI503)],2.36,10.8,12.7,2.76,0.34,0,6.16,0.72,1.73,0.75
CCCCCCCCCCCCCCCCOP(=O)([O-])OCC[N+](C)(C)C [Miltefosine],-0.37,-1.01,-3.83,-3.02,-0.84,-1.92,-5.12,-0.23,-2.61,-2.12
Cc1cc(Nc2cc(N3CCN(C)CC3)nc(/C=C/c3ccccc3)n2)n[nH]1,3.73,11.7,11.2,7.06,1.8,0.82,5.06,0.17,1.23,0.9
O=C(O)c1ccc(Nc2ncc3c(n2)-c2ccc(Cl)cc2C(c2c(F)cccc2F)=NC3)cc1,-0.29,4.66,-1.88,0.62,0.22,0.24,-0.12,0.97,0.4,0.33
CCCCCCCCCC(=O)CC(O)S(=O)(=O)O (stereo not given) [Sodium Houttuyfonate],0.61,0.71,-0.1,0.13,0.21,0.52,-8.96,-0.11,0.7,0.34
CCN1C(=O)CNc2ncc(-c3ccc(-c4nc[nH]n4)nc3C)nc21,-0.18,0.15,-3.58,0.29,0.42,-0.33,-0.44,0.23,0.95,0.66
O=C(Nc1cccc(Cl)c1)Nc1ncc(CCNc2ncnc3ccsc23)s1 [SNS-314 Mesylate],2.15,7.18,2.52,1.77,0.46,1.08,4.68,1.24,0.91,-0.06
NC(=O)c1cnc2[nH]ccc2c1N[C@@H]1[C@@H]2CC3C[C@H]1C[C@@](O)(C3)C2,1.22,12.5,8.26,0.32,2.71,0.73,5.88,0.43,1.29,0.84
Cn1ncc(Cl)c1-c1cc(C(=O)N[C@H](CN)Cc2ccc(F)c(F)c2)oc1Cl,0.39,1.08,2.91,1.26,0.24,1.04,1.15,0.82,-0.35,-0.13
CC(C)N(CCC(=O)c1ccc2ccccc2c1)Cc1ccccc1,0.41,4.18,-2.65,-0.95,-1.16,-0.34,-1.31,-1.34,0.13,0.23
